Test results: PubChem BioAssay (NCI)
About 83,000 compounds went through this panel and 20% of them were active in at least one assay; those are over-represented in the sample as a whole.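 Interpretation: 100, growth as untreated; towards 0, rising growth inhibition; 0, no net growth; 0 to -100, cell death. Compounds scoring below 10 were considered active.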 Calls of active or inactive are those of the source.

These compounds were tested on MALME-3M melanoma (assay: NCI-60 one-dose screen, 48 h (100 = growth as untreated, 0 = no growth, -100 = all killed)). Conditions: 10 µM unless noted.
With `CCCCCCCC/C=C\CCCCCCCCOc1ccc(CC(=O)NCC[N+]2(C)CCOCC2)cc1` the growth was 80.9% (inactive). In the case of `O=C(NNc1cnccn1)c1nc2cc(F)ccc2n2cccc12`, the growth is reported as 11% (inactive). In the case of `O=C(C1=Cc2cc3ccccc3n2Cc2cnnn21)c1ccc(O)cc1`, the growth is reported as 57.8% (inactive).

Each compound was assayed on MDA-MB-231 breast in the same assay as above. Conditions: 10 µM unless noted.
For `CCOC(=O)CC1CSC(Nc2ccccc2)=N1` (configuration not stated), the growth was 105% (inactive). In the case of `O=S(=O)(Nc1cc(Sc2cccc3cccnc23)c(O)c2ccccc12)c1ccccc1`, the growth is reported as 25.1% (inactive). `COc1ccc(C(=O)c2cc3c(N)c(C(=O)Nc4ccccc4)sc3nc2C)cc1` was tested, and the growth was 23.3% (inactive). With `N=c1c(S(=O)(=O)c2ccccc2)cc2c(=O)n3ccccc3nc2n1CC1CCCO1` (configuration not stated) the growth was 97.9% (inactive). In the case of `CC(C)(C)c1cc(Cl)c(O)c(CNCCO)c1`, the growth is reported as 115% (inactive). `CCN(CC)CCN1C(=O)c2c(c(C)c3c(oc4ccc(O)cc43)c2C)C1=O` was tested, and the growth was -28.7% (active). With `Fc1cccc(-c2ccc3c(c2)C2(CCNCC2)CN3)c1` the growth was 91.2% (inactive). In the case of `C=CC(=O)Nc1ccc(Oc2nccc(Nc3nnc(-c4ccc(C)cc4)s3)n2)cc1`, the growth is reported as 88.4% (inactive). For `NC1(CO)COC(c2ccccc2)OC1` (configuration not stated), the growth was 112% (inactive). In the case of `CCNc1ccc(-c2nc3ccccc3n3cccc23)cc1`, the growth is reported as 55.8% (inactive). In the case of `CC[N+]1(CC)CC[N+]2(CCCC(C)CC2)CC1` (configuration not stated), the growth is reported as 106% (inactive). In the case of `N=C(N)c1ccc(-c2ccc(-c3ccccc3)s2)cc1`, the growth is reported as 10.3% (inactive). For `O=C(CSc1nc(-c2ccccc2)cc(=O)[nH]1)Nc1nc(-c2ccccc2)cs1`, the growth was 116% (inactive). `Cc1nnc(-c2ccc3c(c2)nc(/C=C/c2ccccc2)n3C2CCCCC2)o1` was tested, and the growth was 87.3% (inactive). In the case of `O=S(=O)(NCCNc1nccc(-c2c(-c3ccc(F)c(O)c3)nc3sccn23)n1)c1ccc(F)cc1`, the growth is reported as 25.5% (inactive). With `CCN(CC)CCCN1C(=O)c2c(c(C)c3c(oc4ccc(O)cc43)c2C)C1=O` the growth was -80.9% (active). For `CCCCCCCCCCCCCCCCCC1=NC(C)(C)CN1CC(C)O` (configuration not stated), the growth was -9.03% (active). For `C#CC#CC#CC#CC#CC#CC#CC#CCC1OC[C@H](COC(=O)O[C@@H](C(=O)O[C@H]2C[C@@]3(O)[C@@H](OC(=O)c4ccccc4)[C@@H]4[C@]5(OC(C)=O)CO[C@@H]5C[C@H](O)[C@@]4(C)C(=O)[C@H](OC(C)=O)C(=C2C)C3(C)C)[C@@H](NC(=O)c2ccccc2)c2ccccc2)O1` (some centres not stated), the growth was 35.3% (inactive). With `Cc1ccc(Cl)cc1NC(=O)c1sc2nc3c(cc2c1N)C(=O)CCC3` the growth was 80% (inactive). `CC(=O)Oc1ccc(OC(C)=O)c2ccccc12` was tested, and the growth was -45.5% (active). In the case of `O=C(NNC(=O)c1nc2cc(F)ccc2n2cccc12)c1cnccn1`, the growth is reported as 37.4% (inactive). In the case of `C[C@H](C(=O)N(CCc1ccc(Cl)c(Cl)c1)Cc1cncs1)[C@@H]1CC[C@H](C[C@H](C)n2cc(CN3CCC(c4ccc(Cl)cc4)CC3)nn2)O1`, the growth is reported as 93.5% (inactive). `O=C(CC(=O)Nc1cccc(C(=O)O)c1)Nc1cccc(C(=O)O)c1` was tested, and the growth was 104% (inactive). For `C=C1CC[C@@H]2C(C)(C)[C@@H](O)CC[C@@]2(C)[C@@H]1COc1ccc2ccc(=O)oc2c1`, the growth was 89.4% (inactive). `CCS/C(Nc1ccccc1)=C(\C#N)C(=O)Nc1ccc(OC)cc1` was tested, and the growth was 44.5% (inactive). `Nc1nc(NC(=O)Nc2ccc(C(=O)O)cc2)nn1-c1ccc(S(N)(=O)=O)cc1` was tested, and the growth was 75.3% (inactive). In the case of `N#Cc1c(-c2ccccc2)nc(SCc2nnc(-c3ccc(Cl)cc3)o2)[nH]c1=O`, the growth is reported as 103% (inactive). `CCN(CC)c1ccc(/C=N/NC(=O)Cc2ccc(Nc3ccnc(C(F)(F)F)c3)cc2)c(O)c1` was tested, and the growth was 43% (inactive). `CC[C@]12C=CCN3CC[C@@]4(c5ccc(OC)cc5N(C)[C@H]4[C@@](O)(C(=O)OC)[C@@H]1OC(=O)CCC[P+](c1ccccc1)(c1ccccc1)c1ccccc1)[C@@H]32` was tested, and the growth was 1.29% (active). For `Oc1c(CN2CCC(N3CCCCC3)CC2)cc(Cc2cc(CN3CCC(N4CCCCC4)CC3)c(O)c3ncccc23)c2cccnc12`, the growth was 18.3% (inactive). In the case of `Nc1c(C(=O)Nc2cccc(Cl)c2)sc2nc3c(cc12)CCCC3`, the growth is reported as 93.3% (inactive). For `C=C(c1ccc(OC)c(/C=C/C(=O)c2ccc3c(c2)OCO3)c1)c1cc(OC)c(OC)c(OC)c1`, the growth was 29% (inactive). For `CCCCCN(CCCCC)CC(O)c1cc(C)c2ccc3cc(C(C)C)ccc3c2c1` (configuration not stated), the growth was -47.6% (active). For `O=C1/C=C/[C@@H](O)[C@@H]2C[C@@H](O)C[C@H]2/C=C/CCC[C@H](CCO)O1`, the growth was -83.1% (active). For `CC(=O)/C(=C/c1ccc([N+](=O)[O-])cc1)C(=O)c1ccccc1`, the growth was 91.4% (inactive). For `CC1(C)CC[C@]23CC[C@]4(C)[C@H](CC[C@@H]5[C@@]6(C)C/C(=C/c7ccncc7)C(=O)C(C)(C)[C@@H]6CC[C@]54C)[C@H]2[C@H]1OC3`, the growth was 65.5% (inactive). With `CCCCCCCC/C=C\CCCCCCCCOc1ccc(CC(=O)NCC[N+]2(C)CCOCC2)cc1` the growth was 68% (inactive). For `O=C(NNc1cnccn1)c1nc2cc(F)ccc2n2cccc12`, the growth was 27.5% (inactive). For `O=C(C1=Cc2cc3ccccc3n2Cc2cnnn21)c1ccc(O)cc1`, the growth was 75.5% (inactive).
